# Screening results (PubChem BioAssay)
# Only some compounds are listed: those with a hit (about 5.4% of all), similar ones and a draw of the others.
# PP1 counter: PP1-alpha (human) inhibition in PP5 counter-screen | P62136 | purified PP1alpha, OMFP fluorescence | inhibition, % at 6.7 µM | 0.9% of 320,000 active;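 active = inhibition above the mean inhibition of all tested compounds plus 3 SD, computed separately for each screening campaign, cut at about 15% in these data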
# Target sequence (P62136 whole entry, looked up): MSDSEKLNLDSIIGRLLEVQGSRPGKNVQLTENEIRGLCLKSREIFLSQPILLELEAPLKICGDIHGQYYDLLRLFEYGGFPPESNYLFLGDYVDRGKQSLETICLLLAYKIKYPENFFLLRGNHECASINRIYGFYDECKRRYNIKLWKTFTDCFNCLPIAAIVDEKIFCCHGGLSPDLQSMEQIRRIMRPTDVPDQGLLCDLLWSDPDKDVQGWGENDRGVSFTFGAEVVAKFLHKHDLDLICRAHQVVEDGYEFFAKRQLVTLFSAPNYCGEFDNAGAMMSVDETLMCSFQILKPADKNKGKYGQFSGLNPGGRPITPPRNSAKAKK
# Calb FLC: affects C. albicans growth with fluconazole; C. albicans CaCi-2 (fluconazole-resistant clinical isolate) + fluconazole, Alamar Blue growth, 48 h; growth inhibition, % (concentration not given with the values); 0.57% of 300,000 active; AID 1979;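 active = growth inhibition above about 58% in most replicates, limit read from the data, passing the limit was not always enough; inconclusive = exactly half the replicates above a set limit; inactive = most replicates below a set limit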;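 also: all wells also contain fluconazole at 8 µg/ml as a sub-toxic cotreatment; 0% = median of DMSO wells and 100% = median of geldanamycin control wells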
# PP5 primary: PP5 (human) phosphatase inhibition; P53041; purified PP5c, OMFP substrate fluorescence; inhibition, % at 6.7 µM; 0.18% of 320,000 active;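 active = inhibition above the campaign's mean inhibition across all tested compounds plus 3 SD, cut at about 9.5% in these data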;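 also: 0% = DMSO only and 100% = 100 µM cantharidin control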
# ALR inh: human ALR oxidase inhibition via reduced H2O2; purified ALR, DTT oxidation, H2O2 HRP-luminol luminescence; inhibition, % (test concentration not listed); 3.8% of 290,000 active; AID 485317;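 active = mean replicate inhibition above about 79%, with every replicate also reaching it, limit read from the data; inconclusive = only one of the two criteria met; inactive = mean below limit and not every replicate reaching it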
# CSC inhib: blocks cancer stem cells; cancer stem cell-like cells viability, luminescence; inhibition, % at 7.5 µM; 1.1% of 300,000 active; AID 2717; in the data active = inhibition above about 75%; inconclusive = no clear call, values can overlap the other calls; tested in HMLE shEcad cells
# An asterisk follows results filed as active; ? = inconclusive; . = no result given.
SMILES,PP1 counter,Calb FLC,PP5 primary,ALR inh,CSC inhib
O=C(CSc1nc2ccccc2c(=O)n1-c1ccc(Cl)cc1)N/N=C/C=C/c1ccccc1[N+](=O)[O-],15.0,21.3,3.5,-0.9,.
COc1ccc(-c2cc(C(F)(F)F)nc(S(C)(=O)=O)n2)cc1,3.2,-5.1,4.0,.,96.4*
CCCCCn1c(Br)nc2c1c(=O)n(CC(N)=O)c(=O)n2C,0.7,0.5,-0.1,92.5*,-13.4
COc1cc(C(=O)N/N=C/c2ccsc2C)cc(OC)c1OC,-2.9,-1.1,5.1,.,75.6*
Nc1ccc2nc(SCC(=O)N3CCN(c4ccccc4)CC3)sc2c1,1.9,?,1.8,.,-15.9
C/C(=N/NS(=O)(=O)c1ccc(F)cc1)c1ccncc1,-0.1,1.2,-0.8,4.3,-10.3
COc1ccc(Oc2c(C)nc(SCC(=O)c3ccc(Cl)cc3)[nH]c2=O)cc1,-0.7,-5.0,0.2,88.4*,-0.9
Cc1ccc(-c2nc(=S)c3c(n2CC2CCCO2)CC(C)(C)OC3)cc1 (centres undefined),-0.6,?,0.3,.,.
Cc1ccc(NC2CCCN(C(=O)c3cccc4nccnc34)C2)cc1C (centres undefined),-4.7,-0.9,3.6,87.5*,-13.6
CC(C)(C)[C@H]1C=C(C(=O)NC2CC2)O[C@@H](OCCCCO)C1,-3.8,3.2,2.7,3.0,-11.3
CNC(=S)NNC(=O)c1sccc1OCc1ccc(Cl)cc1Cl,-3.6,28.0,1.0,-2.6,-12.7
COc1ccc(-c2[nH]ncc2N=Nc2ccccc2)cc1,3.6,-1.5,6.8,-1.5,94.0*
NC(=S)N/N=C/c1c[nH]c2ccccc12,-0.5,5.7,-1.0,98.8*,19.2
CCOC(=O)c1c(NC(=O)COC(=O)c2ccc([N+](=O)[O-])cc2)sc(C(=O)N(C)C)c1C,-1.8,7.6,0.8,-22.0,-11.5
Cc1ccc(/C=C/C(=O)OCC(=O)c2ccc3c(c2)NC(=O)CO3)o1,.,.,.,-2.0,-10.5
Brc1ccc(-c2csc(-c3c[nH]c4ccccc34)n2)cc1,2.0,-10.9,3.0,-4.0,-6.6
CC1CCC2C(C1)c1sc(=O)[nH]c1SC2(C)C (centres undefined),3.9,11.9,2.7,97.8*,27.2
CCCCNC(=S)N=Nc1c(O)n(Cc2ccccc2)c2ccccc12,-2.7,-12.3,0.7,-9.8,80.1*
Cc1ccc(OCc2cc(C(=O)NCc3cnn(-c4cccc(F)c4)c3)no2)cn1,-3.0,78.5*,-0.2,1.5,1.3
Cc1ccc(-c2ccnc(=S)[nH]2)cc1,0.8,-9.5,-0.5,99.6*,-37.1
CCn1nc(C)c(/C=N\NC(=O)c2ccc3c(c2)OCO3)c1C,3.0,-2.3,-0.1,-3.6,.
COc1cc(C(=O)Nc2ccc(S(=O)(=O)Nc3cc(C)nc(C)n3)cc2)cc(OC)c1OC,0.7,6.5,1.4,32.1,0.8
COc1ccc(NC(=O)C#Cc2ccccc2)cc1OC,4.6,-4.2,0.9,-8.2,18.7
O=C(/C=C/c1ccccc1)N/C(=C/c1ccccc1)C(=O)Nc1ccc(C(=O)O)cc1,1.8,-3.5,4.8,87.4*,.
CC(CNC(=S)Nc1cc(F)cc(F)c1)CSc1ccc(Cl)cc1 (centres undefined),0.5,2.1,2.9,-5.6,86.9*
SMILES,PP1 counter,Calb FLC,PP5 primary,ALR inh,CSC inhib
N#Cc1ccc(C(c2nnnn2C2CCCC2)N2CCC(Cc3ccccc3)CC2)cc1 (centres undefined),8.5,5.1,5.3,-2.8,4.5
NS(=O)(=O)c1cccc(NC(=S)NCc2ccc3c(c2)OCO3)c1,-2.5,115.9*,1.3,-17.8,-4.4
NC(=O)c1cc(S(=O)(=O)N2CCN(c3cccc(Cl)c3)CC2)cs1,-3.5,-6.5,-0.8,-2.9,-2.1
COc1cc(/C=C2\CC/C(=C\c3cc(OC)c(O)c(OC)c3)C2=O)cc(OC)c1O,1.4,.,1.2,43.5,85.5*
CCOC(=O)/C=C/S(=O)(=O)c1ccc(NC(C)=O)cc1,7.1,-5.4,-1.7,98.1*,54.3
CC/C(=C\C(=O)c1ccncc1)Nc1ccc(O)cc1,0.7,19.4,0.3,74.0,1.5
S=c1nccc(-c2ccc3c(c2)CCO3)[nH]1,-6.5,1.2,-2.9,98.0*,-18.3
N#CC(c1cccc(Cl)c1)c1ccc2c(C(F)(F)F)cc(C(F)(F)F)nc2n1 (centres undefined),-0.5,6.4,3.8,.,107.1*
Cc1nc(-c2cccc(NC(=O)c3cccs3)c2)cs1,0.0,2.9,0.7,14.9,8.1
COc1ccc(-c2nc(CS(=O)CC(=O)NCCCN3CCCC3)c(C)o2)cc1OC (centres undefined),-2.7,3.3,-1.5,98.8*,3.6
COc1ccc(C)cc1S(=O)(=O)N1CCN(S(=O)(=O)c2cc(C)ccc2OC)C(C)C1 (centres undefined),-3.1,5.8,3.3,-7.4,0.4
